Laboratory results as given in the OligoGym collection.

These sequences were tested against TNK1 (assay: pooled miR-30 sensor sort-seq; sequence = guide strand). Conditions: shRNA.
Also: reference of the scale not given here.

In order of rising sensor-assay potency score (higher = more potent):
1. TAGACTTAGGCCCAGAACGTAG  -0.86
2. TTTGCCTTCTTTCTGTCTCCAT  -0.221
3. TATAGCAGCTCTTTTCTTCCAA  0.014
4. TTTGAAGGTGCGACCATTCTGG  0.416
5. TACAAAGTCGAAGTGCTCTGGC  0.534

Each sequence was assayed against TNKS2 in the same assay as above. Conditions: shRNA.

In order of rising sensor-assay potency score (higher = more potent):
1. TTTTGATTCGAGTAACATCAGC  -1.09
2. TTACAGTTTCGACATCTCCAGC  -0.869
3. TAGTTTCTTGTTACAAACCTTC  -0.305
4. TTATGCTAAAATCTACTCCTGG  0.0124
5. TTTCTTGTTACAAACCTTCTGA  0.0757
6. TATACTTTATTAGTAGAGCTGC  0.192
7. TAAATTTCCATAAATCAGCTAC  0.246
8. TTCCACTTGAACTAACTACTGA  0.487
9. TTTAATTGCAGCTTCATGGAGA  0.599
10. TTACTCTGTTATATCCTGCTGC  0.643
